Measured values as given in PubChem BioAssay (Tox21).
Results filed as inconclusive are left out. A call without a number means that no potency is given here. Activity calls are given as the source filed them. Unless noted, the call rests on the fitted dose curve; in most records, active means well fitted curve in the direction sought with a large enough effect in the repeat runs; inconclusive means weak or mixed curves; inactive means no such curve, though single readings can be large; an effect the other way counts as inactive or inconclusive.

Assays:
[1] = target: Aryl hydrocarbon receptor (Homo sapiens) (UniProt P35869); experiment: qHTS assay to identify small molecule that activate the aryl hydrocarbon receptor (AhR) signaling pathway (AID 743085); further: nearly all actives have a fitted effect of over 15% in size; further: potency means the concentration at half of the fitted maximal effect;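 on activation: HG2L7.5c1 human HepG2 liver cells with stably integrated DRE-driven firefly reporter; series mostly up to about 70 µM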
Summary of the method: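 AhR agonist activity is inferred from enhanced light output of a DRE-controlled firefly luciferase reporter in HepG2 cells, measured with ONE-Glo following 24 h treatment at 37C.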

[2] = qHTS assay to identify small molecule that activate the aryl hydrocarbon receptor (AhR) signaling pathway - cell viability counter screen (AID 743086);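 further: HepG2 liver cells carrying the AhR DRE luciferase reporter; series mostly up to about 70 µM; nearly all actives have a fitted effect of over 45% in size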
Summary of the method: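 Cytotoxicity counter screen: CellTiter-Fluor signal (30 min, 37 C) in 4000 HepG2 cells/well carrying the DRE-luciferase reporter, following 24 h compound exposure at 37 C.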

[3] = target: Peroxisome proliferator-activated receptor gamma (Homo sapiens) (UniProt P37231); experiment: qHTS assay to identify small molecule agonists of the peroxisome proliferator-activated receptor gamma (PPARg) signaling pathway (AID 743094; active means well fitted activation curve with a large enough effect in the signal ratio in the repeat runs, not every such curve was filed as active; the % refers to the signal ratio)
Summary of the method: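 Following 5 h plating at 37C, PPARg-bla HEK293H cells receive compound or DMSO for 17 h; fluorescence intensity is recorded after LiveBLAzer B/G loading for 1 h at room temperature.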

[4] = qHTS assay to identify small molecule antagonists of the peroxisome proliferator-activated receptor gamma (PPARg) signaling pathway - cell viability counter screen (AID 743194); further: nearly all actives have a fitted effect of over 55% in size
Summary of the method: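 Viability was measured as CellTiter-Glo luminescence in GeneBLAzer PPARg UAS-bla HEK293H cells. These cells had been exposed 17 h at 37 C to compounds together with rosiglitazone at 50 nM final, with the beta-lactamase readout taken in the same wells.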

[5] = qHTS assay for small molecule agonists of the antioxidant response element (ARE) signaling pathway (AID 743202; active means well fitted activation curve with a large enough effect in the signal ratio in the repeat runs, not every such curve was filed as active; the % refers to the signal ratio)
Summary of the method: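 An ARE-responsive beta-lactamase gene stably integrated in HepG2 cells serves as reporter. After 5 h plating and 16 h compound incubation at 37 C, fluorescence of the B/G FRET substrate was measured.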

[6] = qHTS assay for small molecule agonists of the antioxidant response element (ARE) signaling pathway - cell viability counter screen (AID 743203; calls by dose curve; further: nearly all actives have a fitted effect of over 55% in size)
Summary of the method: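 Compounds in DMSO were pinned onto ARE-bla HepG2 cells plated 5 hrs earlier at 2,000 cells/well. Sixteen hours later at 37C/5% CO2, CellTiter-Glo was added and luminescence measured after 30 min at room temperature.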

[7] = qHTS assay for small molecule activators of the heat shock response signaling pathway - cell viability counter screen (AID 743209); further: nearly all actives have a fitted effect of over 50% in size
Summary of the method: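 Counter screen for cytotoxicity in HeLa HSE-bla reporter cells. Treatment was 5 h at 37 C; viability was detected by luminescent ATP assay (CellTiter-Glo) in the same wells as the beta-lactamase read.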

[8] = qHTS assay for small molecule activators of the heat shock response signaling pathway (AID 743210; active means well fitted activation curve with a large enough effect in the signal ratio in the repeat runs, with a control signal flat, not every such curve was filed as active; the % refers to the signal ratio;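 further: HeLa cells with beta-lactamase reporter driven by heat shock elements; series mostly up to about 63 µM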)
Summary of the method: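 In HSE-bla HeLa cells, 5 h compound incubation (37 C) precedes addition of LiveBLAzer B/G substrate; after 2.5 h at room temperature, fluorescence intensity indicates reporter induction.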

[9] = qHTS assay to identify small molecule agonists of the peroxisome proliferator-activated receptor delta (PPARd) signaling pathway - cell viability counter screen (AID 743211); further: nearly all actives have a fitted effect of over 55% in size
Summary of the method: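 qHTS cell viability: PPARd-bla HEK293H; 17 h cpd, 37C; CellTiter-Glo, luminescence at 30 min RT.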

[10] = target: Peroxisome proliferator-activated receptor delta (Homo sapiens) (UniProt Q03181); experiment: qHTS assay to identify small molecule agonists of the peroxisome proliferator-activated receptor delta (PPARd) signaling pathway (AID 743212; calls by dose curve)
Summary of the method: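 HEK293H UAS-bla reporter cells, human PPARd system; compounds delivered in DMSO after 5 h plating, then at 37 C. Beta-lactamase FRET read, 2 h RT substrate step.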

[11] = qHTS assay to identify small molecule antagonists of the peroxisome proliferator-activated receptor delta (PPARd) signaling pathway - cell viability counter screen (AID 743213); further: nearly all actives have a fitted effect of over 50% in size
Summary of the method: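 HEK293H PPARd UAS-bla cells, 5 h pre-incubation, compound + L165041 300 nM final, 17 h 37 C; B/G FRET substrate 2 h RT; then CellTiter-Glo 30 min RT, luminescence.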

[12] = target: Bile acid receptor (Homo sapiens) (UniProt Q96RI1); experiment: qHTS assay to identify small molecule antagonists of the farnesoid-X-receptor (FXR) signaling pathway (AID 743217; active means well fitted inhibition curve with a large enough effect in the signal ratio in the repeat runs, not every such curve was filed as active; the % refers to the signal ratio)
Summary of the method: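 In this cell-based antagonist screen, inhibition of CDCA-driven (50 uM final) UAS-beta-lactamase expression in HEK 293T cells was measured by FRET fluorescence following 16 h compound exposure at 37 °C.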

[13] = qHTS assay to identify small molecule agonists of the farnesoid-X-receptor (FXR) signaling pathway - cell viability counter screen (AID 743218); further: nearly all actives have a fitted effect of over 45% in size
Summary of the method: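 After 16 h at 37 C with test compounds, FXR-bla HEK 293T cells were given LiveBLAzer B/G substrate for 2 h at RT and then CellTiter-Glo; luminescence was taken after 30 min.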

[14] = target: Bile acid receptor (Homo sapiens) (UniProt Q96RI1); experiment: qHTS assay to identify small molecule agonists of the farnesoid-X-receptor (FXR) signaling pathway (AID 743220; active means well fitted activation curve with a large enough effect in the signal ratio in the repeat runs, not every such curve was filed as active; the % refers to the signal ratio)
Summary of the method: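 Beta-lactamase reporter under UAS control in GeneBLAzer FXR HEK 293T cells (5000/well) measured with LiveBLAzer FRET substrate after 2 h at room temperature. Compound exposure lasted 16 h at 37C.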

[15] = qHTS assay to identify small molecule antagonists of the farnesoid-X-receptor (FXR) signaling pathway - cell viability counter screen (AID 743221; active means well fitted cell-killing curve with a large enough effect in the repeat runs, not every such curve was filed as active; further: nearly all actives have a fitted effect of over 50% in size)
Summary of the method: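 After a 5 h settling period, FXR-bla HEK 293T cells receive compound and chenodeoxycholic acid (50 uM final) and incubate 16 h at 37 C; CellTiter-Glo luminescence, read after 30 min at room temperature, reports cell viability.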

[16] = target: Vitamin D3 receptor (Homo sapiens) (UniProt P11473); experiment: qHTS assay to identify small molecule agonists of the vitamin D receptor (VDR) signaling pathway (AID 743222; calls by dose curve)
Summary of the method: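 VDR-bla cells were seeded, left 4 h, treated with compounds in DMSO for 16 h, incubated 2 h at RT with B/G FRET substrate, and read for fluorescence.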

[17] = target: Peroxisome proliferator-activated receptor delta (Homo sapiens) (UniProt Q03181); experiment: qHTS assay to identify small molecule antagonists of the peroxisome proliferator-activated receptor delta (PPARd) signaling pathway (AID 743215; active means well fitted inhibition curve with a large enough effect in the signal ratio in the repeat runs, not every such curve was filed as active; the % refers to the signal ratio;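 further: cells stimulated with agonist L165041 at 300 nM final during compound exposure; series mostly up to about 62 µM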)
Summary of the method: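 With L165041 present at 300 nM final, compounds were incubated 17 h at 37 C on PPARd UAS-bla HEK293H cells. A FRET-based beta-lactamase substrate was then applied for 2 h at room temperature and fluorescence intensity recorded.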

[18] = target: Vitamin D3 receptor (Homo sapiens) (UniProt P11473); experiment: qHTS assay to identify small molecule antagonists of the vitamin D receptor (VDR) signaling pathway (AID 743223; active means well fitted inhibition curve with a large enough effect in the signal ratio in the repeat runs, not every such curve was filed as active; the % refers to the signal ratio)
Summary of the method: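 Reporter line VDR-bla; stimulus 1alpha,25-(OH)2 vitamin D3, 3 nM final; compound co-addition, 16 h 37C/5% CO2; LiveBLAzer B/G substrate 2 h RT; fluorescence intensity.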

[19] = qHTS assay to identify small molecule agonists of the vitamin D receptor (VDR) signaling pathway - cell viability counter screen (AID 743224); further: series mostly up to about 63 µM; nearly all actives have a fitted effect of over 50% in size
Summary of the method: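 Here cell health was gauged by luminescent ATP detection (CellTiter-Glo, 30 min RT) in VDR-bla cells that had been incubated with test compounds for 16 h at 37C and 5% CO2.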

[20] = target: Peroxisome proliferator-activated receptor gamma (Homo sapiens) (UniProt P37231); experiment: qHTS assay to identify small molecule antagonists of the peroxisome proliferator-activated receptor gamma (PPARg) signaling pathway (AID 743191; calls by dose curve; further: series mostly up to about 63 µM; nearly all actives have a fitted effect of over 30% in size)
Summary of the method: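 Beta-lactamase reporter under UAS control in HEK293H PPARg-bla cells; compound treatment 17 h at 37C. Read-out: fluorescence intensity after 1 h room-temperature incubation with LiveBLAzer B/G FRET substrate.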

Vitamin D3 receptor (Homo sapiens), sequence (P11473 whole entry, looked up): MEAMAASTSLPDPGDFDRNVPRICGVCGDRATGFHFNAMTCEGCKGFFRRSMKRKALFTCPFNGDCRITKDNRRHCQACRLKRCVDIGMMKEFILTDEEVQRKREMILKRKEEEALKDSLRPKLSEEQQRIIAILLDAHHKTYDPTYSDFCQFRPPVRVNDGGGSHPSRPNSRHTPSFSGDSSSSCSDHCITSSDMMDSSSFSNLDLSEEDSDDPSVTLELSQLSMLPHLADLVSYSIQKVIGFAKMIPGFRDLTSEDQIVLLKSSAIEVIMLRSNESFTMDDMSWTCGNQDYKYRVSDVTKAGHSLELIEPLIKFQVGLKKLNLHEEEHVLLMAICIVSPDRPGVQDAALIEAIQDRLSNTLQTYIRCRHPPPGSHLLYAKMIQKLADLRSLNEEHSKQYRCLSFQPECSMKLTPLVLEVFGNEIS
Peroxisome proliferator-activated receptor gamma (Homo sapiens), sequence (P37231 whole entry, looked up): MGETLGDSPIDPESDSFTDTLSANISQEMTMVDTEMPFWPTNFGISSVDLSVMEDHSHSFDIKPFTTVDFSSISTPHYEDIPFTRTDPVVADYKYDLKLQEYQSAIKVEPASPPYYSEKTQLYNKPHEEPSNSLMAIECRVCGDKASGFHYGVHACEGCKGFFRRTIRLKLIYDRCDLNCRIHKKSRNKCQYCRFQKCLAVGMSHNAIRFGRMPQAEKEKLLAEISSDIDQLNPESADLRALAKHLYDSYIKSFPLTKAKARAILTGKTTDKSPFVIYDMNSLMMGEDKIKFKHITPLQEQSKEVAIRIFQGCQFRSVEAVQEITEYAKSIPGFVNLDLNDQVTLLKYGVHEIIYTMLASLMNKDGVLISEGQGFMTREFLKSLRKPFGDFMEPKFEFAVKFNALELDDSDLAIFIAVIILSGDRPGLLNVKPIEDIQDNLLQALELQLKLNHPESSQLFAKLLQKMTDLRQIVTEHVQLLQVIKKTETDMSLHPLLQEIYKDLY
Peroxisome proliferator-activated receptor delta (Homo sapiens), sequence (Q03181 whole entry, looked up): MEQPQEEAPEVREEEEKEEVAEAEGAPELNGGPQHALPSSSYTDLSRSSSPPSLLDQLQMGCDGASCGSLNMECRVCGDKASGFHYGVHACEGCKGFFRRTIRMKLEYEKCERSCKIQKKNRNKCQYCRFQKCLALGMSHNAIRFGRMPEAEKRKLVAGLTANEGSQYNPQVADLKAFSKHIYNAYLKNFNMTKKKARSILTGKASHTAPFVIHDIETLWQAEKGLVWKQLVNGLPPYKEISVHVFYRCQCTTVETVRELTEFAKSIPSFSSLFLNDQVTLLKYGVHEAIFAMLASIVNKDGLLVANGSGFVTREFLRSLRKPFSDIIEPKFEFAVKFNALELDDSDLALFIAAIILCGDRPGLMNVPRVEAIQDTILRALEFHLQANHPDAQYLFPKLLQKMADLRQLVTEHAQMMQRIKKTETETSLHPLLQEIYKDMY
Bile acid receptor (Homo sapiens), sequence (Q96RI1 whole entry, looked up): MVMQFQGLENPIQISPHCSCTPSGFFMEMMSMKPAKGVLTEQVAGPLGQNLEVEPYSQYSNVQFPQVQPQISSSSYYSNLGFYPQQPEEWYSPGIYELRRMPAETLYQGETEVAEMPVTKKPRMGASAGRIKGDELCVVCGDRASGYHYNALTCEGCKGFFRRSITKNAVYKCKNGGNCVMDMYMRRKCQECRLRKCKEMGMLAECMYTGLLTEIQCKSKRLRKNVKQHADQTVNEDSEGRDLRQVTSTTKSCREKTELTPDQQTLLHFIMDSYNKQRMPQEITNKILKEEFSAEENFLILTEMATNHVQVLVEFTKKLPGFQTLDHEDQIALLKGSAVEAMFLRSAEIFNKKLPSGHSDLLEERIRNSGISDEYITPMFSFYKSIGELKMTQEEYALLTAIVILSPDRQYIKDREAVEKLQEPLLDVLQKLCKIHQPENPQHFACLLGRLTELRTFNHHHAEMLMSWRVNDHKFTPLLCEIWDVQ
Aryl hydrocarbon receptor (Homo sapiens), sequence (P35869 whole entry, looked up): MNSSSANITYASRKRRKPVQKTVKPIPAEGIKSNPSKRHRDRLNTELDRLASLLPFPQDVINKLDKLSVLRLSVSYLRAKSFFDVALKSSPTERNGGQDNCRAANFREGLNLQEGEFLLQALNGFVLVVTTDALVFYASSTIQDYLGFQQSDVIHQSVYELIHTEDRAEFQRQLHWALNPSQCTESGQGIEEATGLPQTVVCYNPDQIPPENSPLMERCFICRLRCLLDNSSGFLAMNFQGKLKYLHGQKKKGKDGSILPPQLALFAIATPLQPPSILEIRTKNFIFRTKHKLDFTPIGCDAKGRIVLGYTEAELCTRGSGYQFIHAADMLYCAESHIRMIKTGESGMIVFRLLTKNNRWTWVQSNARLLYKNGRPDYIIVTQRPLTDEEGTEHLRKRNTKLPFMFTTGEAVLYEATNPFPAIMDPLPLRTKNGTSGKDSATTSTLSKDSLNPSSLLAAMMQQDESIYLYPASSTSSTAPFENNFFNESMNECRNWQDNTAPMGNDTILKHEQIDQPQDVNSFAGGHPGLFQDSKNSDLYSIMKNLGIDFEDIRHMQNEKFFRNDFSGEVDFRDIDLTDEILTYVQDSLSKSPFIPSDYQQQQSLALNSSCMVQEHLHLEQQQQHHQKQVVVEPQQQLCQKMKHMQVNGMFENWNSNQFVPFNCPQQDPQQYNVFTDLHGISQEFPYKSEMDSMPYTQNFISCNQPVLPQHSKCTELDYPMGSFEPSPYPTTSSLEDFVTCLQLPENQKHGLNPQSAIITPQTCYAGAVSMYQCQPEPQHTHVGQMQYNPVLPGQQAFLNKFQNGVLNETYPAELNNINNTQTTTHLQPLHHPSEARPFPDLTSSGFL

Row | SMILES | Potency [1] | Potency [2] | outcome [3] | Potency [4] | Potency [5] | outcome [6] | outcome [7] | outcome [8] | Potency [9] | outcome [10] | Potency [11] | outcome [12] | outcome [13] | outcome [14] | Potency [15] | outcome [16] | outcome [17] | outcome [18] | outcome [19] | outcome [20]
1 | C=CC(=O)N1CCOCC1 | inactive | inactive | inactive | inactive | inactive | inactive | inactive | inactive | inactive | inactive | inactive | inactive | inactive | inactive | inactive | inactive | – | – | – | –
2 | CC(C)(C)N(CCO)CCO | inactive | inactive | inactive | inactive | inactive | inactive | inactive | inactive | inactive | inactive | inactive | inactive | inactive | inactive | – | inactive | inactive | inactive | inactive | –
3 | CO[Si](CCCNCCC[Si](OC)(OC)OC)(OC)OC | inactive | inactive | inactive | inactive | inactive | inactive | inactive | inactive | inactive | – | inactive | – | inactive | inactive | inactive | inactive | – | inactive | inactive | –
4 | N[C@@H](CS)C(=O)O | inactive | inactive | inactive | inactive | inactive | inactive | inactive | inactive | inactive | inactive | inactive | – | inactive | – | inactive | inactive | inactive | – | inactive | –
5 | CCCc1ccccc1O | inactive | inactive | inactive | inactive | – | inactive | inactive | – | inactive | – | inactive | – | inactive | – | inactive | inactive | – | inactive | inactive | inactive
6 | CCC(C(=O)NC(N)=O)c1ccccc1 (stereo not drawn) | inactive | inactive | inactive | inactive | – | – | – | inactive | inactive | inactive | inactive | inactive | inactive | inactive | – | – | – | – | inactive | inactive
7 | CC(=O)N[C@@H](CCC(N)=O)C(=O)O | inactive | inactive | inactive | inactive | inactive | inactive | inactive | inactive | inactive | inactive | inactive | inactive | – | inactive | inactive | inactive | inactive | inactive | inactive | –
8 | CCCCCCCCCCCCCCCCCCOCC(O)CO (stereo not drawn) | inactive | inactive | inactive | inactive | inactive | inactive | inactive | inactive | inactive | inactive | inactive | – | inactive | – | inactive | – | – | inactive | – | –
9 | CC(C)[C@H](N)C(=O)OCCOCn1cnc2c(=O)[nH]c(N)nc21 | inactive | inactive | inactive | inactive | inactive | inactive | inactive | inactive | inactive | inactive | inactive | inactive | – | – | inactive | – | inactive | – | inactive | –
10 | NC(N)=NS(=O)(=O)c1ccc(N)cc1 | inactive | inactive | inactive | inactive | inactive | inactive | inactive | inactive | inactive | inactive | inactive | inactive | inactive | inactive | inactive | – | inactive | – | inactive | –
11 | CCCCCC[C@@H](CCC)C(=O)O | inactive | inactive | inactive | inactive | inactive | inactive | inactive | inactive | inactive | – | inactive | – | inactive | – | – | inactive | – | inactive | inactive | –
12 | COc1cc(C(=O)N2CCOCC2)cc(OC)c1OC | inactive | inactive | inactive | inactive | inactive | inactive | inactive | inactive | – | – | inactive | – | inactive | – | inactive | inactive | – | inactive | inactive | –
13 | CCOC(=O)Cn1c(=O)sc2cccc(Cl)c21 | 30.6 µM (active) | inactive | inactive | – | – | inactive | inactive | inactive | – | inactive | inactive | inactive | inactive | inactive | inactive | inactive | inactive | inactive | inactive | inactive
14 | N#CC1(O)CCCCC1 | inactive | inactive | inactive | – | inactive | inactive | inactive | inactive | inactive | inactive | inactive | inactive | inactive | inactive | inactive | inactive | – | inactive | – | inactive
15 | Cc1ccccc1C(=O)O | inactive | inactive | inactive | inactive | – | inactive | inactive | – | inactive | inactive | inactive | – | inactive | – | – | inactive | – | inactive | inactive | inactive
16 | CCC(=O)Nc1cccc(N)c1 | inactive | inactive | inactive | inactive | – | inactive | – | inactive | inactive | inactive | inactive | – | inactive | – | inactive | inactive | inactive | inactive | – | inactive
17 | C#CC(C)(O)CC(C)C (stereo not drawn) | inactive | inactive | inactive | – | inactive | inactive | inactive | inactive | inactive | inactive | – | – | inactive | – | inactive | inactive | inactive | inactive | inactive | inactive
18 | CCCCc1ccc(N)cc1 | inactive | inactive | inactive | – | inactive | inactive | inactive | inactive | inactive | – | inactive | – | inactive | – | – | inactive | – | inactive | inactive | inactive
